Hits are enriched below; roughly 3.2% of the tested compounds scored in any of these assays.
VACV Venus inh – qHTS for Stage-Specific Inhibitors of Vaccinia Orthopoxvirus: Venus Reporter Primary qHTS; Vaccinia virus Venus reporter expression, fluorescence; Potency, µM (titrated, usually from 36.5 µM), inactives show at the highest dose activity change, negative = inhibition, actives largely listed as inhibitors; 330,000 compounds, 0.46% hits; AID 720580, 2013; calls by dose curve; tested in A549 cells; also: nearly all actives have a fitted effect of over 30% in size
Vaccinia mCherry – qHTS for Stage-Specific Inhibitors of Vaccinia Orthopoxvirus: mCherry Reporter Primary qHTS | Potency, µM (series often up to 36.5 µM), for the others: top-dose activity change, negative = inhibition, usual class: inhibitors | Vaccinia virus mCherry reporter infection, fluorescence | 310,000 compounds, 0.63% hits; calls by dose curve; tested in A549 cells; also: nearly all actives have a fitted effect of over 35% in size
Lassa entry inh – qHTS for Inhibitors of binding or entry into cells for Lassa Virus; Lassa virus pseudotype entry inhibition, cell reporter; Potency, µM (top dose mostly 37.9 µM), for inactives: top-dose activity change, negative = inhibition, most hits filed as inhibitors; 300,000 compounds, 1.2% hits; calls by dose curve; tested in HEK293 cells; also: nearly all actives have a fitted effect of over 50% in size
FMDV antiviral – High Throughput Screening for Foot and Mouth Disease Virus Antivirals; FMDV antiviral cell-based qHTS; Potency, µM (highest dose often 57.9 µM), without a hit: top-dose activity change, negative = inhibition, most hits filed as inhibitors; 410,000 compounds, 1.2% hits; AID 1159524, 2015; calls by dose curve; tested in HEK293T cells; also: read-out not given here; nearly all actives have a fitted effect of over 45% in size
MARV entry inh – qHTS for inhibitors of binding or entry into cells for Marburg Virus | Marburg virus pseudotyped entry inhibition, cell reporter | Potency, µM (top dose mostly 37.8 µM), inactives show at the highest dose activity change, negative = inhibition, most hits filed as inhibitors | 300,000 compounds, 1.8% hits | AID 540276, 2011; calls by dose curve; tested in HEK293 cells
* marks the source's active call; other numbers are inactive results; i = inactive; ? = inconclusive; · = no result given; ! = repeats disagree; [ ] = remark or other dose. % is scaled to controls: 0 for no effect and ±100 for the full control effect; potency is read from the fitted curve at half-maximal effect.

SMILES	VACV Venus inh	Vaccinia mCherry	Lassa entry inh	FMDV antiviral	MARV entry inh
Cc1cccn2c(=O)c3cc(C#N)c(=NC(=O)c4ccccc4)n(Cc4ccco4)c3nc12	?	-20%	?	-29%	?
O=C(C[N+]1(CCc2ccccc2)CCOCC1)c1cccc([N+](=O)[O-])c1	-9%	-16%	·	·	·
Nc1cc(Nc2ccccc2)c2nonc2c1[N+](=O)[O-]	·	·	·	-6%	·
O=C1NC(=O)N(CCc2ccc(F)cc2)C(=O)/C1=C\C=C\c1ccccc1	5%	-8%	·	10µM*	9%[46.1 µM]
COc1ccc(OCC(=O)Nc2ccc3c(c2)nc(CCN2CCN(c4ccccn4)CC2)n3C)cc1	-27%	i	·	?	·
CC(Sc1ccc(S(=O)(=O)N2CCOCC2)cn1)c1ccccc1Cl (stereo not given)	-14%	-13%	8.9µM*	-25%	?
COc1ccc(C(=O)c2c(C(F)(F)F)oc3c2C(=O)c2ccccc2C3=O)cc1	4µM*	·	?	?	3.2µM*
Cc1cccc(CSc2nnnn2-c2ccccc2)c1	-7%	-3%[1.46 µM]	10µM*	3%	?
CC(C)c1ccc(S(=O)(=O)c2cc3cc(Br)ccc3oc2=O)cc1	-1%	-8%	?	?	11µM*
CC(C)=CCCC(C)=CCON=C1C[C@@H](O)[C@@H](O)[C@@H]2[C@H]3C(=O)N(Cc4ccc5c(c4)OCO5)C(=O)[C@@H]3CC[C@@H]12	·	·	-1%[14.3 µM]	·	-44%[14.2 µM]
N#CN=c1snc(-c2ccccc2Cl)n1-c1ccccc1Cl	?	11µM*	·	·	·
COCc1c(C(=O)N2CCC(c3ccccc3)CC2)cnn1-c1nccc(-c2cc(C)sc2C)n1	?	14µM*	·	30%	·
O=C(C[C@H]1C[C@H](C(=O)N2CCOCC2)[C@@]2(CCC3CCCC3)c3[nH]c4cc(-c5ccco5)ccc4c3CCN2C1=O)NCCCn1ccnc1	10µM*	-29%	·	-10%	·
Oc1c(Cl)cc(Cl)c2cccnc12	?	-14%	·	?	·
COc1cc([N+](=O)[O-])cc(/C=N/NC(=O)c2ccc(NC(=O)c3ccc(C)cc3)cc2)c1O	4%	1%	?	?	1.1µM*
O=c1[nH]c(=O)n(C2CC(O)C(CO)O2)cc1C(F)(F)F (stereo not given)	-26%	2µM*	·	0%	·
CN(C)c1ccc(N=Cc2cccn2C)cc1	?	?	6.3µM*	22%	?
Cc1ccc(C(=O)N2CCN3C(=O)c4ccccc4C23c2ccc(Cl)cc2)cc1 (stereo not given)	?	·	?	-12%	?
COC(=O)c1cccc(CN2C(=O)C(C)Sc3cc(Cl)ccc32)c1 (stereo not given)	-18%	i	·	17%	·
COC(=O)[C@@H]1O[C@@H](c2c(OC)c(OC)c(C)c(OC)c2OC)[C@H](C)[C@@H](O)[C@@H]1C	·	·	·	·	6%[14.2 µM]
COc1ccc(S(=O)(=O)N(C)CC(=O)Nc2ccc(C)cc2)cc1OC	·	·	·	-22%	·
O=C(Nc1ccc2nc3n(c(=O)c2c1)CCCCC3)c1cc([N+](=O)[O-])ccc1F	·	·	·	32µM*	·
Cc1ccc(-c2cc(C(=O)N/N=C/c3c(C)nn(-c4ccccc4)c3C)n[nH]2)s1	·	·	8.2µM*	?	?
COc1ccc(CNc2nc(N)nc3nc[nH]c23)cc1	-17%	-12%	·	·	·
Cc1cc(C)c2cc(CN(CCO)C(=O)Nc3ccc(Cl)cc3)c(=O)[nH]c2c1	?	·	?	?	11µM*
SMILES	VACV Venus inh	Vaccinia mCherry	Lassa entry inh	FMDV antiviral	MARV entry inh
Cc1cnc2ccc(I)cc2c1/C=C/c1ccc(N(C)C)cc1	-19%	-25%	·	·	·
CC(C)(C)NC(=O)NC(=O)COC(=O)c1cccc(NS(=O)(=O)c2ccc(F)c(F)c2)c1	-27%	i	10µM*	-19%	?
COc1cccc(OC)c1OCCNC[C@@H]1CSc2ccccc2O1	·	·	·	·	26µM*
COc1ccc2c(c1)CC/C(=C\Nc1ccc3c(c1)OCO3)C2=O	-10%	-25%	?	·	?
COc1ccc(N2C(=O)[C@@H]3[C@@H](C2=O)[C@@H]2C=C[C@H]3C23CC3)c(OC)c1	·	·	·	·	14%[46.1 µM]
O=C(NCc1cccc(F)c1)c1ccc2nc(N3CCCCC3)sc2c1	-6%	1%	·	15%	6%[46.1 µM]
COc1ccccc1N1CCN(C(=S)NC(=O)/C=C/c2ccccc2)CC1	?	?	0%	9%	?
O=C(/C=C/c1ccco1)NC(=S)Nc1cccc(-c2nc3ccccc3s2)c1	?	-23%	-21%	-6%	3.5µM*
Cc1[nH]n(-c2ncc(-c3ccccc3)s2)c(=O)c1C(c1ccc(Cl)cc1)C(C#N)C#N (stereo not given)	-13%	-19%	7%	20µM*	14%
Cc1nnnn1/C(=C\c1ccccc1)C(=O)OCC(=O)Nc1cccc(S(=O)(=O)N(C)C)c1	·	·	·	14µM*	·
CN=c1scc(-c2ccc([N+](=O)[O-])cc2)n1/N=C/c1ccco1	-10%	-5%	-3%	47%	4%[46.1 µM]
CCN1C(=O)NC(c2cccc(C(F)(F)F)c2)C(C(=O)OC)=C1C (stereo not given)	·	·	·	·	23%[14.2 µM]
CCCCNc1c(-c2ccc(OC)c(SC(C)CC)c2)nc2ccc(C)cn12 (stereo not given)	-16%	?	·	32µM*	·
O=C1/C(=C/Nc2ccc3c(c2)OCO3)CCc2ccccc21	-16%	?	1.4µM*	?	?
Cc1ccc(-n2c(SCC(=O)N/N=C/c3c(C)nn(-c4ccccc4)c3C)nc3ccccc3c2=O)cc1	-14%	?	-22%	0%	?
OCC1(CCOc2ccccc2)CCN(Cc2cn[nH]c2-c2ccc(F)cc2)CC1	-17%	-2%	-28%[46.1 µM]	-27%	4µM*
Cc1noc(C)c1CSCC(=O)Oc1ccc(N(C)S(=O)(=O)c2ccccc2)cc1	-2%	-12%	-5%	-7%	5%
FC(F)Oc1ccc(NC(=S)NNc2ccnc3cc(Cl)ccc23)cc1	-11%	-11%	?	?	11µM*
CCSc1nnc(NC(=O)c2cnccn2)s1	1%	i	21%	·	?
COc1cc(/C=N/NC(=O)COc2ccc(C)cc2)ccc1OC(=O)c1cccs1	6%	9%	9.2µM*	1%	10%
Oc1c(CN2CCCCC2)ccc2cccnc12	?	8.9µM*	-15%[46.1 µM]	-26%	?
COc1ccc(CCNC(=O)N2c3ccccc3Sc3ccccc32)cc1	?	?	?	18µM*	?

Screening results deposited in PubChem by National Center for Advancing Translational Sciences (NCATS).
